Reference: the supplement of paper PMC6555819

Tests used:
Test in all cases: PBM binding z-score (relative to random genomic background probes); higher = stronger binding; sequences stand for … in GC…GCGATTGACAGCGTAGAATGAAGG
[1] = tested on: FXR:RXRa (NR concentration 270 nM, RXRa partner concentration 90 nM)
In short: (§1)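 Scanned fluorescence from custom Agilent 4×180K protein-binding microarrays was regression-normalized. Binding z-scores use random background probes as reference. Ligand-free nuclear receptor dimers were incubated on the arrays for 1 h and detected with antibodies against each partner (one per run).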

[2] = tested on: LXRa:RXRa (NR concentration 270 nM, RXRa partner concentration 90 nM)
In short: as §1

[3] = tested on: LXRa homodimer (NR concentration 270 nM)
In short: as §1

[4] = tested on: LXRb:RXRa (NR concentration 270 nM, RXRa partner concentration 90 nM)
In short: as §1

[5] = tested on: LXRb homodimer (NR concentration 270 nM)
In short: as §1

[6] = tested on: PPARa:RXRa (NR concentration 270 nM, RXRa partner concentration 90 nM)
In short: as §1

[7] = tested on: PPARg:RXRa (NR concentration 180 nM, RXRa partner concentration 90 nM)
In short: as §1

[8] = tested on: PPARg:RXRa 270nM:90nM, anti-RXR (NR concentration 270 nM, RXRa partner concentration 90 nM)
In short: as §1

[9] = tested on: PPARg:RXRa 30nM:10nM, anti-RXR (NR concentration 30 nM, RXRa partner concentration 10 nM)
In short: as §1

[10] = tested on: PPARg:RXRa 90nM:30nM, anti-RXR (NR concentration 90 nM, RXRa partner concentration 30 nM)
In short: as §1

[11] = tested on: PPARg:RXRa DBDmut IVT, anti-RXR (DBD mutation: RXRa K156A/R161A, NR concentration 270 nM, RXRa partner concentration 90 nM)
In short: as §1

[12] = tested on: PPARg:RXRa IVT, anti-PPARg (NR concentration 270 nM, RXRa partner concentration 90 nM)
In short: as §1

[13] = tested on: PPARg DBDmut:RXRa IVT, anti-PPARg (DBD mutation: PPARg1 K132A/R137A, NR concentration 270 nM, RXRa partner concentration 90 nM)
In short: as §1

[14] = tested on: PPARg DBDmut IVT, anti-PPARg (DBD mutation: PPARg1 K132A/R137A, NR concentration 270 nM)
In short: as §1

[15] = tested on: PPARg homodimer (NR concentration 180 nM)
In short: as §1

[16] = tested on: PXR:RXRa (NR concentration 270 nM, RXRa partner concentration 90 nM)
In short: as §1

[17] = tested on: PXR homodimer (NR concentration 270 nM)
In short: as §1

[18] = tested on: RARa:RXR (NR concentration 270 nM, RXRa partner concentration 90 nM)
In short: as §1

[19] = tested on: RARa homodimer (NR concentration 270 nM)
In short: as §1

[20] = tested on: RARb:RXRa (NR concentration 270 nM, RXRa partner concentration 90 nM)
In short: as §1

Sequence | PBM binding z-score [1] | PBM binding z-score [2] | PBM binding z-score [3] | PBM binding z-score [4] | PBM binding z-score [5] | PBM binding z-score [6] | PBM binding z-score [7] | PBM binding z-score [8] | PBM binding z-score [9] | PBM binding z-score [10] | PBM binding z-score [11] | PBM binding z-score [12] | PBM binding z-score [13] | PBM binding z-score [14] | PBM binding z-score [15] | PBM binding z-score [16] | PBM binding z-score [17] | PBM binding z-score [18] | PBM binding z-score [19] | PBM binding z-score [20]
AGTCAAACTTCATCTAGGTAACGTAAGATATGCT | -0.0376 | -0.223 | -0.295 | 0.127 | 0.1 | -0.0609 | 0.882 | 0.333 | 0.414 | 0.33 | 0.952 | 1.7 | 1.48 | 0.721 | -0.505 | -0.365 | 0.02 | -0.125 | 0.222 | 0.212
CTCGTAAGGTCGGTTGAGGTGAGTATACGGATAA | 2.14 | 1.03 | -0.261 | 0.701 | -0.404 | 1.46 | 0.0124 | 0.578 | -0.175 | 0.326 | 0.0738 | 0.679 | -0.123 | 0.104 | 0.333 | 2.72 | 0.279 | 1.82 | -0.0631 | 2.29
GCTACTAGGTCAGGTTGGTCAGCTAACGGGTACG | 1.47 | 0.811 | 0.0315 | 0.809 | 0.129 | 2.66 | 4.12 | 3.52 | 0.868 | 3.19 | 7.04 | 6.37 | 0.412 | 0.27 | 1.12 | 0.422 | -0.0861 | 0.74 | 0.258 | 3.26
GCATATAGGTAATACAAGGTGAAATTCCGATTGT | 1.74 | 2.2 | 0.342 | 0.712 | -0.117 | 1.67 | 1.51 | 0.952 | 0.515 | 0.795 | 3.71 | 2.81 | 0.826 | 1.54 | 0.323 | 0.55 | 0.0431 | 1.17 | 0.97 | 0.349
TCTTGTAGATCAACTGGAGGTTAAGAAAGATCGA | 0.425 | 1.71 | 1.03 | 1.22 | -0.276 | 1.53 | -0.287 | 1.31 | 2.76 | 1.89 | 1.68 | 0.919 | 0.402 | 0.432 | -0.255 | 0.704 | -0.291 | 1.13 | -0.0829 | 0.631
AATACAGGGTCACTAGGCCAGAGAAGGTACGAAT | 5.79 | 5.03 | 1.01 | 3.99 | 0.795 | 5.85 | 7.78 | 6.43 | 3.11 | 5.35 | 4.07 | 5.68 | 1.28 | 1.34 | 1.96 | 3.02 | 0.776 | 3.74 | 0.823 | 4.2
AGAATGAGGTTATACGTAGATCACGGAAGAAAGT | 2.18 | 2.11 | 0.266 | 1.61 | -0.128 | 3.03 | 1.91 | 2.03 | 0.729 | 1.42 | 4.13 | 2.15 | 1.62 | 1.21 | 0.376 | 1.19 | 0.48 | 1.72 | 0.335 | 1.53
GCTGCTAGGTCAGGTTGGTCATCTAACGGGTACG | 1.59 | 1.01 | 0.226 | 0.755 | 0.00509 | 1.45 | 0.55 | 1.02 | -0.203 | 0.295 | 2.9 | 2.41 | -0.672 | -0.462 | 0.986 | 0.706 | -0.262 | 1.02 | -0.199 | 3.29
GCTCGGAGGAAAAGGTCAGAGCTTTGTCCGTAGA | 2.6 | 3.37 | 0.256 | 2.58 | -0.596 | 3.83 | 2.82 | 4.46 | 1.36 | 4.22 | -0.0327 | 1.11 | -1.39 | -0.963 | 1.55 | 2.93 | -0.551 | 3.96 | 0.159 | 3.95
CGTCCAAGGTCAGAGGGGTCAGTGAATGCCGAGT | 6.36 | 4.81 | 1.33 | 4.54 | 0.592 | 5.12 | 4.33 | 4.71 | 1.43 | 3.39 | 2.84 | 3.28 | -0.262 | 0.193 | 5.46 | 6.03 | 9.87 | 6.26 | 2.33 | 5.24
ATCGATAGGTCGAAGGTGAGTATACCCACCCGAA | 0.952 | 0.85 | -0.301 | 0.557 | -0.268 | 2.9 | 4.53 | 5.41 | 3.58 | 5.43 | -0.27 | 1.54 | 0.544 | -0.0222 | 0.323 | 0.78 | 0.0246 | 2.02 | -0.0833 | 1.76
TCTTGTAGATTAAGCAGGTTAAGAAAGCCTGAGT | 0.514 | 0.349 | -0.181 | 0.403 | -0.31 | 0.868 | -0.488 | 1.37 | 2.84 | 2.08 | 1.64 | 0.902 | 0.0777 | 0.04 | -0.0749 | 0.401 | 0.0794 | 0.419 | 0.0226 | 0.106
CTACCAAGGTGAACAACGTCGTTGATTACTATTC | 0.772 | 0.327 | -0.307 | 0.812 | -0.301 | 1.29 | 0.69 | 0.538 | -0.133 | 0.52 | 2.88 | 2.23 | 0.00253 | 0.341 | -0.432 | 0.189 | -0.322 | 0.739 | 0.243 | 1.68
